“And” between values parts separate entries of the source, which are not always exact repeats. Identical values can stand only once. More than one record can exist for a structure, and the calls need not agree. The source made the active and inactive calls. How the source made its calls: active means hit-call score of the fitted dose curve at least 0.9, where 1 is the maximum; inactive means score below 0.9.

Read-out in this test: Monocyte Chemoattractant Protein-1 (MCP1), CCL2 (gene 6347)
The test is described as follows: BSK_hDFCGF_MCP1: BioMAP Diversity Plus: hDFCGF Assay for Monocyte Chemoattractant Protein-1 (MCP1) Biomarker Activity (AID 2284285). The note with it: primary human foreskin fibroblasts. The procedure:
BSK_hDFCGF is a cell-based, multiplexed-readout assay that uses foreskin fibroblast, a human skin primary cell, with measurements taken at 24 hours after chemical dosing in a 96-well plate.BSK_hDFCGF_MCP1 is an assay component measured in the BSK_hDFCGF assay. It measures MCP-1 antibody related to regulation of gene expression using ELISA technology.Data from the assay component BSK_hDFCGF_MCP1 was analyzed at the endpoint, BSK_hDFCGF_MCP1, in the positive analysis fitting direction relative to DMSO as the negative control and baseline of activity. Using a type of binding reporter, gain or loss-of-signal activity can be used to understand protein changes. To generalize the intended target to other relatable targets, this assay endpoint is annotated to the 'cytokine' intended target family, where the subfamily is 'chemotactic factor'.
The levels of cell surface (or secreted, indicated by the prefix "s") biomarker endpoints were measured by ELISA. Overt cytotoxicity to cells in confluent adherent cultures (all systems other than the BT system) was assessed by measuring total protein levels using sulforhodamine B (SRB) staining in parallel cultures at the time of biomarker measurements, indicated as SRB endpoints. For proliferation assays for adherent cell types, individual cell types are cultured at sub-confluence and relative cell numbers quantified by SRB staining at time points optimized for each system (48 h: 3C and CASM3C systems; 72 h: BT and HDF3CGF systems; 96 h: SAg system). SRB was performed by staining cells with 0.1% SRB after fixation with 10% TCA and reading wells at 560 nm.Viability and proliferation of PBMC (T cells) was quantified by Alamar Blue reduction for the SAg and BT systems. For PBMC viability (referred to as PBMC Cytotoxicity within the assay endpoint names), cells were plated (75,000/well in a 96-well plate) and then chemical samples added for 1 h before addition of activators, SEB and TSST-1 (20 ng/mL final concentration each). Cells were incubated for 90 h. Then, Alamar Blue (20 uL/well) (Invitrogen, Cat DAL1100) was added for 6 h, and the plates were read with a fluorescence microplate reader at 546/580 nm (excitation/emission). For PBMC proliferation, cells were plated and activated as above but incubated for only 16 h prior to addition of Alamar Blue. Plates were read after 6 h.
Regarding `O=P(O)(O)CCC(F)(F)C(F)(F)C(F)(F)C(F)(F)C(F)(F)C(F)(F)F`, the result was inactive. Still for that read-out and setting: under `O=C(O)CCC(F)(F)C(F)(F)C(F)(F)C(F)(F)C(F)(F)C(F)(F)F` stands “inactive”. For the compound `C=CC(=O)OCCC(F)(F)C(F)(F)C(F)(F)C(F)(F)C(F)(F)C(F)(F)C(F)(F)C(F)(F)F`, the result was inactive and the AC50 is 7.29 µM (active). In the same order, the values of `CN(Cc1cnc2nc(N)nc(N)c2n1)c1ccc(C(=O)N[C@@H](CCC(=O)O)C(=O)O)cc1` are “inactive” and 0.607 µM (active).

Take `O=C(O)CCC(F)(F)C(F)(F)C(F)(F)C(F)(F)C(F)(F)F`: the result was inactive. Consider `CN(CCO)S(=O)(=O)C(F)(F)C(F)(F)C(F)(F)C(F)(F)C(F)(F)C(F)(F)C(F)(F)C(F)(F)F`, for which the result was inactive and the AC50 was 0.0742 µM (active).

On to `O=P(O)(O)CCC(F)(F)C(F)(F)C(F)(F)C(F)(F)C(F)(F)C(F)(F)C(F)(F)C(F)(F)F`, for which the outcome was inactive. `O=S(=O)(O)C(F)(F)C(F)(F)C(F)(F)C(F)(F)C(F)(F)C(F)(F)C(F)(F)C(F)(F)C(F)(F)C(F)(F)F`: the half-maximal activity concentration (AC50) is 10.3 µM (active) and the outcome was inactive.

Consider `O=C(O)C(F)(F)OC(F)(F)C(F)(F)OC(F)(F)C(F)(F)OC(F)(F)C(F)(F)C(F)(F)C(F)(F)F`, for which the AC50 was 8.5 µM (active) and 8.66 µM (active). For `OCC(F)(F)C(F)(F)C(F)(F)C(F)(F)C(F)(F)C(F)(F)C(F)(F)C(F)(F)C(F)(F)C(F)(F)C(F)(F)F`, the result was inactive. With `O=C(CC(=O)C(F)(F)C(F)(F)C(F)(F)F)c1cccs1`, the result was inactive. For the compound `Oc1c(Cl)cc(Cl)cc1Sc1cc(Cl)cc(Cl)c1O`, the half-maximal activity concentration (AC50) was 2.54 µM (active) and 3.14 µM (active). In the case of `Oc1ccc(Cc2ccccc2O)cc1`, the result was inactive. On to `CCCCCCCCCCCC`, for which the AC50 was 11.1 µM (active) and 7.93 µM (active). For the compound `O=C1NS(=O)(=O)c2ccccc21`, the outcome was inactive.

One may read the AC50 as the concentration giving half of the maximal activity seen.

The record behind these values is PubChem BioAssay (EPA / NIEHS).
